Data taken from PubChem BioAssay (NCI).
This is part of a sample that, as a whole, favours compounds with a hit. Of some 83,000 tested, about 20% had one in any assay.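 Percent growth is the endpoint: 0 to 100 indicates growth inhibition (40 means 60% inhibition), 0 means no net growth, and negative values indicate cell death.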 A number with no mark means an inactive call. The source made the active and inactive calls. How the source made its calls: active means growth percent below 10; inactive means the rest.

Experiments:
Assay in all cases: NCI-60 one-dose screen, 48 h (100 = growth as untreated, 0 = no growth, -100 = all killed)
Details in all cases: 10 µM unless noted
NCI-H23 lung = system: NCI-H23 lung
NCI-H226 lung = system: NCI-H226 lung
NCI-H322M lung = system: NCI-H322M lung
HOP-62 NSCLC = system: HOP-62 NSCLC
NCI-H460 lung = system: NCI-H460 lung
HOP-92 NSCLC = system: HOP-92 NSCLC
NCI-H522 lung = system: NCI-H522 lung
A549/ATCC NSCLC = system: A549/ATCC NSCLC
786-0 renal = system: 786-0 renal
COLO 205 colon = system: COLO 205 colon
DU-145 prostate = system: DU-145 prostate
MALME-3M melanoma = system: MALME-3M melanoma
MDA-MB-231 breast = system: MDA-MB-231 breast
RXF 393 renal = system: RXF 393 renal
SF-268 CNS = system: SF-268 CNS
SF-295 CNS = system: SF-295 CNS
SF-539 CNS = system: SF-539 CNS
UACC-257 melanoma = system: UACC-257 melanoma
M14 melanoma = system: M14 melanoma
K-562 leukemia = system: K-562 leukemia

Row | SMILES | growth (NCI-H23 lung) | growth (NCI-H226 lung) | growth (NCI-H322M lung) | growth (HOP-62 NSCLC) | growth (NCI-H460 lung) | growth (HOP-92 NSCLC) | growth (NCI-H522 lung) | growth (A549/ATCC NSCLC) | growth (786-0 renal) | growth (COLO 205 colon) | growth (DU-145 prostate) | growth (MALME-3M melanoma) | growth (MDA-MB-231 breast) | growth (RXF 393 renal) | growth (SF-268 CNS) | growth (SF-295 CNS) | growth (SF-539 CNS) | growth (UACC-257 melanoma) | growth (M14 melanoma) | growth (K-562 leukemia)
1 | CC/C=C\C/C=C\C[C@H]1C/C=C2/C(=O)C=C[C@@H]2C/C=C\CCC(=O)O1 | 12.1% | -36.1% (active) | 45.3% | -1.49% (active) | -4.43% (active) | -11.8% (active) | -69.9% (active) | 2.89% (active) | -43.7% (active) | -29.9% (active) | 23.2% | 29.6% | 19.3% | -71.3% (active) | 21% | 3.94% (active) | -25.5% (active) | -13.3% (active) | 7.48% (active) | 
2 | O=C(COc1ccc(/C=C2\CSc3ccccc3C2=O)cc1)Nc1nccs1 | 61.1% | 97.9% | 87.9% | 94.5% | 107% | 78.8% | 7.48% (active) | 100% | 95.7% | 117% | 130% | 77.8% | 95.6% |  | 99.6% | 118% | 111% | 97.3% | 89.6% | -14.2% (active)
3 | COc1cc2c(cc1O)CC[C@@H]1[C@@H]2CC[C@]2(C)[C@@H](OCCCN(C)C)CC[C@@H]12 | -30% (active) | 9.47% (active) | -22.3% (active) | -57.8% (active) | -61.4% (active) | -18.2% (active) | -90.8% (active) | -33.7% (active) | -83.8% (active) | -71% (active) | -10.3% (active) | -76.1% (active) | -70.2% (active) | -88.3% (active) | -24.3% (active) | -79.8% (active) | -85% (active) | -77.4% (active) | -78.8% (active) | 
4 | OCCNc1nccc(N2CCN(c3ccnc4cc(Cl)ccc34)CC2)n1 | 80.5% | 92.2% | 84.2% | 56.3% | 96.8% | 88.7% | 65.2% | 80.6% | 92.8% | 65.6% | 98.8% |  | 54.9% | 77.1% | 82.7% | 58% | 79.6% | 84% | 68.7% | 24.2%
5 | CCCCCCN(CCCCCC)CCC(O)c1ccc2ccccc2c1 (stereo not drawn) | 45.3% | 79.2% | 80.9% | 101% | 51.5% | 2.35% (active) | 60.2% | 74.5% | 54.1% | 39.5% | 74.3% | 68.5% | 42.4% | 46.7% | 73.3% | 52.5% | 61.9% | 85.3% | 50.2% | 27.9%
6 | CC/C=C\C[C@H]1C/C=C2/C(=O)C=C[C@H]2C/C=C\CCCC(=O)O1 | 39.4% | 40.5% | 37.7% | 22.5% | 27.4% | 51.2% | -17.7% (active) | 29.5% | 24.7% | 6.26% (active) | 15% | 75.1% | 40.5% | 36.6% | 39.9% | 23.3% | 14.7% | 47.1% | 19.1% | 
7 | COc1cc(/C=C/C(=O)c2cccnc2Nc2ccc(F)cc2)cc(OC)c1OC | 40.2% | 43% | 103% | 43.6% | 22.5% | 37.7% | 29.7% | 32.9% | 70.3% | 83.9% | 0.388% (active) | 94.2% | 37.9% | 22.6% | 21.6% | 57.6% | 56.1% | 31.9% | 70% | 
8 | CCOc1nc(-c2ccccc2)cc2c(O)c(C(=O)O)[nH]c(=O)c12 | 60.9% | 101% | 147% | 98.2% | 102% | 28.2% | 136% | 108% | 111% | 118% | 101% |  | 104% | -10.5% (active) | 99.2% | 104% | 94.6% | 60.7% | 102% | 112%
